# Laboratory results published in PubChem BioAssay.
# For some assays here: Results with a measured potency or affinity are listed apart. Activity calls are given as the source filed them.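 The calls were made as follows, unless noted: active = compound raising the membrane signal above positive-control mean plus 3 SD in both repeats, and a primary screen hit; inactive = the rest.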
# Tests used:
# [1] = system: TRPC4 beta (transient receptor potential cation channel C4), mouse; experiment: TRPC4 cation channel opening, retest – cell-based, Fluo4 calcium, HEK293 TRPC4beta/mu-opioid, duplicates, 10 µM, confirmation (AID 2426;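 active = fluorescence ratio normalized to control raised more than 50% in primary screen plus both repeat runs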); details: Fluo4 calcium fluorescence, at 10 µM; hits give high values
# [2] = system: transient receptor potential cation channel C4 beta (TRPC4), mouse; experiment: TRPC4 cation channel opening, second retest – cell-based, second round, Fluo4, HEK293 TRPC4beta/mu-opioid, 1 µM, confirmation (AID 2461;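 active = primary screen active and over 50% activation in each of two duplicate runs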); details: Fluo4 calcium fluorescence, at 1 µM; hits give high values
# [3] = system: TRPC4 (transient receptor potential cation channel C4 beta), mouse; experiment: potentiation of DAMGO EC20 TRPC4 response – cell-based, second round, Fluo-4, HEK293 TRPC4beta/mu-opioid, 1 µM, confirmation (AID 2554;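 active = primary screen hit whose fluorescence ratio, in both repeats, exceeds the weak agonist control mean by 3 SD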); details: DAMGO EC20, Fluo-4 calcium flux, at 1 µM; hits give high values
# [4] = system: TRPC4 beta (transient receptor potential cation channel C4), mouse; experiment: potentiation of DAMGO EC20 TRPC4 response – cell-based, Fluo-4, HEK293 TRPC4beta/mu-opioid, confirmation (AID 2555;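 active = primary screen hit whose calcium fluorescence ratio, in both repeats, exceeds the weak agonist control mean by 3 SD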); details: DAMGO EC20, Fluo-4 calcium flux, at 10 µM; hits give high values
# [5] = biological target: Short transient receptor potential channel 4 (Mus musculus) (UniProt Q9QUQ5); experiment: blockers of DAMGO-evoked TRPC4 calcium flux – cell-based, Fluo4, HEK293 TRPC4beta/mu-opioid, confirmation (AID 2636;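 active = calcium signal cut by more than 3 SD below the full-agonist control yet still positive, in both repeats and the earlier primary screen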); details: at 10 µM; hits give high values
# [6] = biological target: Short transient receptor potential channel 4 (Mus musculus) (UniProt Q9QUQ5); experiment: blockers of DAMGO-evoked TRPC4 calcium flux – cell-based, second round, Fluo4, HEK293 TRPC4beta/mu-opioid, 1 µM, confirmation (AID 2637;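 active = calcium signal ratio cut to more than 3 SD under the fully stimulated control mean yet still positive, in both repeats and the primary screen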); details: at 1 µM; hits give high values
# [7] = biological target: Short transient receptor potential channel 4 (Mus musculus) (UniProt Q9QUQ5); experiment: calcium entry via TRPC4 opening agents – cell-based, HEK293 TRPC4/mu-opioid, Fluo-4 calcium, dose response (AID 434937;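 active = primary screen activator hit with a dose response curve and TRPC4 channel activation at any tested dose; inactive = no activation, no dose response, or not a primary hit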)
# [8] = biological target: Short transient receptor potential channel 4 (Mus musculus) (UniProt Q9QUQ5); experiment: potentiation of DAMGO-evoked TRPC4 calcium signal – cell-based, HEK293 TRPC4/mu-opioid, Fluo-4 calcium, EC20 DAMGO, dose response (AID 434941;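 active = earlier screen potentiator hit that boosts the TRPC4 ion channel at some dose, with a dose response; inactive = no potentiation, no dose response, or not a prior hit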;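 also: calcium entry triggered by an EC20 dose of DAMGO at the co-expressed mu-opioid receptor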)
# [9] = biological target: Short transient receptor potential channel 4 (Mus musculus) (UniProt Q9QUQ5); experiment: block of DAMGO-driven TRPC4 calcium entry – cell-based, HEK293 TRPC4/mu-opioid, Fluo-4 calcium, dose response (AID 434942;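 active = primary screen inhibitor hit that blocks the TRPC4 channel at some tested dose, yielding a dose curve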)
# [10] = biological target: Short transient receptor potential channel 6 (Mus musculus) (UniProt Q61143); experiment: TRPC6 blockade by TRPC4 inhibitor hits – cell-based, HEK293, membrane potential dye, duplicate, selectivity assay for TRPC4 inhibitor project, confirmation (AID 434948;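 active = active in primary screen and both duplicates, each dropping signal beyond three positive-control SD with fluorescence still positive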); details: HEK293 TRPC6, membrane potential dye fluorescence, at 10 µM, stimulated with maximal-effect acetylcholine; hits give high values
# [11] = biological target: Short transient receptor potential channel 6 (Mus musculus) (UniProt Q61143); experiment: TRPC6 opening by TRPC4 activator hits – cell-based, HEK293, membrane potential dye, duplicate, selectivity assay for TRPC4 activator project, confirmation (AID 434950;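 active = membrane potential signal rise above negative control mean plus 3 SD in both duplicates, also active in the earlier TRPC4 screen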); details: HEK293 TRPC6, membrane potential fluorescence, at 10 µM; activation: hits give high values; outcome: activation
# [12] = biological target: Short transient receptor potential channel 6 (Mus musculus) (UniProt Q61143); experiment: positive modulators of mouse TRPC6 channel – HEK293 cells, membrane potential dye, duplicate, selectivity assay for TRPC4 potentiator project, confirmation (AID 434952); details: HEK293 TRPC6, membrane potential dye fluorescence, at 10 µM, maximal acetylcholine added after compound; hits give high values
# [13] = biological target: Short transient receptor potential channel 4 (Mus musculus) (UniProt Q9QUQ5); experiment: calcium flux activators in TRPC4/5HT1a cells, counter-screen for TRPC4 activator project, cell-based, second counter screen, HEK293 TRPC4/5HT1a, Fluo-4 (AID 434977;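 active = calcium signal rise above buffer-control mean plus 5 SD in both duplicates, and also a hit in the primary screen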); details: Fluo-4 calcium flux, at 10 µM; hits give high values
# [14] = serotonin-gated TRPC4 signal block – cell-based, second counter screen, HEK293 TRPC4/5HT1a, Fluo-4, counter-screen for TRPC4 inhibitor project, confirmation (AID 434978;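 active = primary screen active whose calcium signal fell more than 3 SD beyond the full-serotonin control mean in both duplicate plates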;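 also: serotonin given first at submaximal then at maximal dose after compound preincubation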); details: Fluo-4 calcium flux, at 10 µM, serotonin added to trigger calcium flux; hits give high values
# [15] = system: TRPC4 (mouse), co-expressed with 5HT1a in HEK293; experiment: enhancement of serotonin-evoked TRPC4 response – cell-based, second counter screen, HEK293 TRPC4/5HT1a, Fluo-4, counter-screen for TRPC4 potentiator project, confirmation (AID 434979;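 active = signal rise over 3 SD above mean of control wells given weak agonist, in both repeats and first screen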); details: Fluo-4 calcium flux, at 10 µM, serotonin added at its EC20 dose; hits give high values
# [16] = nonspecific calcium rise without TRPC4 – cell-based, HEK293 mu-opioid receptor line, counter-screen for TRPC4 activator project, confirmation (AID 449723;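 active = hit in primary screen, with calcium signal over 5 SD above buffer well mean in both duplicates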;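 also: counter screen cells carry the mu-opioid receptor alone and lack TRPC4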); details: HEK293 mu-opioid cells, Fluo-4 calcium fluorescence, at 10 µM; hits give high values
# [17] = nonspecific potentiation of DAMGO calcium response – cell-based, HEK293 mu-opioid receptor line, counter-screen for TRPC4 allosteric potentiator project, confirmation (AID 449724;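 active = calcium signal rise more than 3 SD above the low-dose agonist control mean, in both duplicate plates and the primary screen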); details: HEK293 mu-opioid receptor cells, Fluo-4 calcium flux, at 10 µM, compound added before EC20 DAMGO stimulus; hits give high values
# Sequence of Short transient receptor potential channel 6 (Mus musculus) (Q61143 whole entry, looked up): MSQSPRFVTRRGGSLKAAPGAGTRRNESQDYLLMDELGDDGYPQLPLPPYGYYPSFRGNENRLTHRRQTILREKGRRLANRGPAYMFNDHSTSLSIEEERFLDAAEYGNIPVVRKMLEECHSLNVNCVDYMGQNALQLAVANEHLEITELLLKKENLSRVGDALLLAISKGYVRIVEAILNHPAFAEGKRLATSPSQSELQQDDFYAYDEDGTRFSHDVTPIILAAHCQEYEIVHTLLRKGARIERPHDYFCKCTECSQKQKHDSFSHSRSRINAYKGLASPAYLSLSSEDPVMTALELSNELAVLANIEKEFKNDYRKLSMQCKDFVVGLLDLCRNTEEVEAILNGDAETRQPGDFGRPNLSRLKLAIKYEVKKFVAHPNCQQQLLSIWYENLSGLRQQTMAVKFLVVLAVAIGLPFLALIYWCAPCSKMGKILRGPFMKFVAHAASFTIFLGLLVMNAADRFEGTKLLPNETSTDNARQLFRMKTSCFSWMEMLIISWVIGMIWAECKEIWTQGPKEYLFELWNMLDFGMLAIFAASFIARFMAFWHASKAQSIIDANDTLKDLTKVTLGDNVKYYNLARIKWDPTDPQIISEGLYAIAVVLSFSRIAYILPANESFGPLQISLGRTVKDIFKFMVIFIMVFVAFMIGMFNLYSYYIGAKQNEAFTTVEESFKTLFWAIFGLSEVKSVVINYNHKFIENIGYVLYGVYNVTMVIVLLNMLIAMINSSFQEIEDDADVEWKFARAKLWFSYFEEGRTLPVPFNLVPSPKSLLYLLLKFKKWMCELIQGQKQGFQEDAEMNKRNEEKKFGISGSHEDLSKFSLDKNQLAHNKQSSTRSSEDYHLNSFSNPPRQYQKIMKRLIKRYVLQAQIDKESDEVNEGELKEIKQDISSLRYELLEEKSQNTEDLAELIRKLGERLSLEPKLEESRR
# Sequence of Short transient receptor potential channel 4 (Mus musculus) (Q9QUQ5 whole entry, looked up): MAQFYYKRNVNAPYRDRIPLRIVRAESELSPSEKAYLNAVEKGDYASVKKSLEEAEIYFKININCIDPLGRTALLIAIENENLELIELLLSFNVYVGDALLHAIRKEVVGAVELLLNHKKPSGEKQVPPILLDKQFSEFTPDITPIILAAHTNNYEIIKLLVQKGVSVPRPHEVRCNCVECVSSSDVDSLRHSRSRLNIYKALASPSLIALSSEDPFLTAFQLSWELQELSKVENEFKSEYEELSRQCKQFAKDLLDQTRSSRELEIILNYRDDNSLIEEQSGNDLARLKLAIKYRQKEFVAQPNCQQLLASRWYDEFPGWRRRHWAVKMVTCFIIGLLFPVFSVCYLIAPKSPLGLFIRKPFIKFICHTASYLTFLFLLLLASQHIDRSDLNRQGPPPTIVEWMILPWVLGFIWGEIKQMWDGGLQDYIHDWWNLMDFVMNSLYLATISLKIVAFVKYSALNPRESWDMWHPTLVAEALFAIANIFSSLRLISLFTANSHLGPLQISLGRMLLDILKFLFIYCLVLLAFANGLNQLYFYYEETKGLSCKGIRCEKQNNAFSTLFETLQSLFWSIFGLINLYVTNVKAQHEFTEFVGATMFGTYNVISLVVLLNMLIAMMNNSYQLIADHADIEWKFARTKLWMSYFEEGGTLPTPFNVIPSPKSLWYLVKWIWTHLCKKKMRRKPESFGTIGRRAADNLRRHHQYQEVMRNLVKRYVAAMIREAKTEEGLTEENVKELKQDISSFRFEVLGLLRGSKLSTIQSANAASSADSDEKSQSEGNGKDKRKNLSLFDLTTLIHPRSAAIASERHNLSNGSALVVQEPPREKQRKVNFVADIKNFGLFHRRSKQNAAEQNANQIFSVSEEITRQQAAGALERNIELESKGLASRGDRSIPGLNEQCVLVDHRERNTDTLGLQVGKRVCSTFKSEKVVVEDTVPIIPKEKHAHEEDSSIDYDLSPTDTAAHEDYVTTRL
Structure (SMILES),outcome [1],outcome [2],outcome [3],outcome [4],outcome [5],outcome [6],outcome [7],outcome [8],outcome [9],outcome [10],outcome [11],outcome [12],outcome [13],outcome [14],outcome [15],outcome [16],outcome [17],potentiation [15],inhibition [5]
CC(C)Oc1cc(N)c(Cl)cc1Cl,inactive,inactive,inactive,inactive,inactive,inactive,inactive,inactive,inactive,inactive,inactive,inactive,inactive,inactive,inactive,inactive,inactive,–,–
NC(=O)c1ccc(N2CCN(c3ncc(C(F)(F)F)cc3Cl)CC2)cc1,inactive,inactive,inactive,inactive,inactive,inactive,inactive,inactive,inactive,inactive,inactive,inactive,inactive,inactive,–,inactive,inactive,11.9% (active),–
Cc1ccc(-n2c(SCc3cc(=O)n4ccsc4n3)nnc2-c2cccnc2)c(C)c1,inactive,inactive,inactive,inactive,inactive,inactive,inactive,inactive,inactive,inactive,inactive,inactive,inactive,inactive,inactive,inactive,inactive,–,–
Cc1n[nH]c(C)c1Cc1c(F)cccc1Cl,inactive,inactive,inactive,inactive,–,inactive,inactive,inactive,inactive,inactive,inactive,inactive,inactive,inactive,inactive,inactive,inactive,–,94% (active)
CCOc1ccc2ccccc2c1/C=N/NC(=O)c1cc(C)[nH]n1,inactive,inactive,inactive,inactive,inactive,inactive,inactive,inactive,inactive,inactive,inactive,inactive,inactive,inactive,inactive,inactive,inactive,–,–
CC(C)(C)c1ccc(-c2nc3cc(N)ccc3o2)cc1,inactive,inactive,inactive,inactive,inactive,inactive,inactive,inactive,inactive,inactive,inactive,inactive,inactive,inactive,inactive,inactive,inactive,–,–
CC(=O)Oc1c(C)cc(O)c2ccccc12,inactive,inactive,inactive,inactive,inactive,inactive,inactive,inactive,inactive,inactive,inactive,inactive,inactive,inactive,inactive,inactive,inactive,–,–
